“And” between values parts separate entries of the source, which are not always exact repeats. Identical values can stand only once. Records with an inconclusive call do not appear. The source made the active and inactive calls. How the source made its calls, unless noted: active means hit-call score of the fitted dose curve at least 0.9, where 1 is the maximum; inactive means score below 0.9.
Experiments:
[1] = biological target: X-box-binding protein 1 (Homo sapiens) (UniProt P17861); assay: ATG_Xbp1_CIS: Attagene CIS-FACTORIAL HepG2 Assay for human X-box Binding Protein 1 (XBP1) (AID 2282972); details: HepG2 XBP1 cis-element reporter, Attagene multiplex; actives raise or lower the signal
Method in brief: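 After a 24-hour chemical exposure of HepG2 cells carrying cis-regulated reporters, reporter mRNA levels are assessed. Quantification uses RT-PCR, 6-FAM labelling and capillary electrophoresis. Gain- or loss-of-signal is fitted against DMSO.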

[2] = ATG_M_19_TRANS: Attagene TRANS-FACTORIAL HepG2 Assay for M19 Transcription Factor (Internal Marker) (AID 2282974; active means hit-call score of the fitted dose curve at least 0.9, where 1 is the maximum); details: HepG2 Attagene TRANS-FACTORIAL M19 internal marker reporter
Method in brief: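 24 h chemical exposure of transiently transfected HepG2 (MRTU library). RNA → oligo(dT) RT → PCR → 6-FAM labelling → HpaI cut → CE fluorescence. Positive-direction fit vs DMSO baseline; background internal-marker readout.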

[3] = ATG_GAL4_TRANS: Attagene TRANS-FACTORIAL HepG2 Assay for GAL4 (Internal Marker) (AID 2282976; active means hit-call score of the fitted dose curve at least 0.9, where 1 is the maximum); details: HepG2 Attagene TRANS GAL4 internal marker reporter
Method in brief: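 Background-control readout: GAL4-UAS reporter transcript in transiently transfected HepG2 cells after 24 h compound exposure. Measured by RT-PCR, 6-FAM primer extension, HpaI digest and capillary electrophoresis; gain-of-signal fit versus DMSO.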

[4] = biological target: Glucocorticoid receptor (Homo sapiens) (UniProt P04150); assay: ATG_GR_TRANS: Attagene TRANS-FACTORIAL HepG2 Assay for human Glucocorticoid Receptor (GR) (AID 2282978; active means hit-call score of the fitted dose curve at least 0.9, where 1 is the maximum;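 further: activators score as hits since higher reporter transcript over DMSO is fitted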); details: HepG2 Attagene TRANS GR reporter, mRNA transcription
Method in brief: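 Transient MRTU transfection of HepG2 (GAL4-UAS reporters, exogenous NR-GAL4 chimeras), 24 h dosing. Readout: reporter transcript via RT-PCR + capillary electrophoresis fluorescence. Positive direction vs DMSO baseline.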

[5] = biological target: Hepatocyte nuclear factor 4-alpha (Homo sapiens) (UniProt P41235); assay: ATG_HNF4a_TRANS: Attagene TRANS-FACTORIAL HepG2 Assay for human Hepatocyte Nuclear Factor 4 alpha (HNF4a) (AID 2282982; active means hit-call score of the fitted dose curve at least 0.9, where 1 is the maximum); details: HepG2 HNF4a transactivation reporter, mRNA readout
Method in brief: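 Gain-of-signal mRNA induction, relative to DMSO vehicle, was read after 24 h compound treatment of HepG2 cells bearing transfected GAL4-UAS reporters. Detection used RT-PCR, 6-FAM primer extension and capillary electrophoresis.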

[6] = ATG_M_06_TRANS: Attagene TRANS-FACTORIAL HepG2 Assay for M06 Transcription Factor (Internal Marker) (AID 2282983; active means hit-call score of the fitted dose curve at least 0.9, where 1 is the maximum); details: HepG2 Attagene TRANS M06 internal marker reporter
Method in brief: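 HepG2 cells transiently transfected with GAL4-UAS multiple reporter units, dosed 24 h. Reporter RNA reverse-transcribed, PCR-amplified, 6-FAM-labeled, HpaI-digested and quantified by capillary electrophoresis; this internal-marker signal fitted upward relative to DMSO.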

[7] = ATG_M_32_TRANS: Attagene TRANS-FACTORIAL HepG2 Assay for M32 Transcription Factor (Internal Marker) (AID 2282984; active means hit-call score of the fitted dose curve at least 0.9, where 1 is the maximum); details: HepG2 Attagene TRANS M32 internal marker reporter
Method in brief: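 Capillary electrophoresis of 6-FAM-labelled reporter fragments gives the signal; data fitted for gain over DMSO negative control. Source: HepG2 cells bearing transient multiple reporter transcription units, 24 h exposure.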

[8] = biological target: Nuclear receptor subfamily 4 group A member 2 (Homo sapiens) (UniProt P43354); assay: ATG_NURR1_TRANS: Attagene TRANS-FACTORIAL HepG2 Assay for human Nuclear Receptor Related Protein 1 (NURR1) (AID 2282985; active means hit-call score of the fitted dose curve at least 0.9, where 1 is the maximum); details: HepG2 Attagene TRANS reporter, mRNA readout
Method in brief: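 HepG2 / transient MRTU transfection / 24 h compound exposure / RT-PCR + CE fluorescence of reporter mRNA / gain-of-signal vs DMSO.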

[9] = biological target: Transcriptional activator Myb (Homo sapiens) (UniProt P10242); assay: ATG_Myb_CIS: Attagene CIS-FACTORIAL HepG2 Assay for human Myeloblastosis (Myb) Proto-Oncogene Transcription Factor (AID 2282986); details: HepG2 Attagene CIS-FACTORIAL Myb reporter transcription; actives raise or lower the signal
Method in brief: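 HepG2, transient MRTU transfection (cis-element promoters, endogenous TF activity), 24 h compound exposure. Readout: reporter mRNA via RT-PCR, 6-FAM labeling, HpaI digest, capillary electrophoresis. Gain/loss fit vs DMSO.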

[10] = biological target: Nuclear respiratory factor 1 (Homo sapiens) (UniProt Q16656); assay: ATG_NRF1_CIS: Attagene CIS-FACTORIAL HepG2 Assay for human Nuclear Respiratory Factor 1 (NRF1) Orphan Gene (AID 2282987); details: HepG2 NRF1 cis-element reporter, Attagene multiplex; actives raise or lower the signal
Method in brief: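 Endogenous NRF1-driven reporter transcription measured in transiently transfected human HepG2 liver cells. Readout: reporter mRNA by RT-PCR and capillary electrophoresis with fluorescence detection, 24 h post-dosing. Gain or loss of signal fitted relative to DMSO baseline.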

[11] = ATG_NFI_CIS: Attagene CIS-FACTORIAL HepG2 Assay for human Nuclear Factor I (NFI) (AID 2282989); details: HepG2 cis-regulatory reporter, NFI response element transcription; actives raise or lower the signal
Method in brief: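 Endogenous TF activity in HepG2 cells transiently transfected with cis-element-driven multiplexed reporter units, read 24 h after dosing. Reporter mRNA quantified by RT-PCR, 6-FAM labelling, HpaI digestion and capillary electrophoresis; bidirectional fit versus DMSO.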

[12] = biological target: Myc proto-oncogene protein (Homo sapiens) (UniProt P01106); assay: ATG_Myc_CIS: Attagene CIS-FACTORIAL HepG2 Assay for human Myelocytomatosis (Myc) Proto-Oncogene Transcription Factor (AID 2282990); details: HepG2, Attagene cis-reporter transcription factor activity; actives raise or lower the signal
Method in brief: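 Transiently transfected HepG2 cells bearing cis-promoter reporter units for endogenous transcription factors; 24 h exposure. Reporter mRNA measured by RT-PCR, 6-FAM primer extension, HpaI cut and capillary electrophoresis; bidirectional fit relative to DMSO.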

[13] = ATG_NF_kB_CIS: Attagene CIS-FACTORIAL HepG2 Assay for human Nuclear Factor Kappa B (NF-kB) (AID 2282991); details: HepG2 Attagene cis-factorial NF-kB reporter mRNA; actives raise or lower the signal
Method in brief: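 Read-out: reporter transcript levels quantified by RT-PCR plus capillary electrophoresis of 6-FAM-labelled, HpaI-cut fragments. Transfected HepG2 cells, 24 h compound exposure, endogenous NF-kB-driven cis element; gain or loss scored versus DMSO.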

[14] = ATG_NRF2_ARE_CIS: Attagene CIS-FACTORIAL HepG2 Assay for human Nuclear Factor Erythroid 2 Related Factor 2 (NFR2) response to Antioxidant Response Elements (ARE) (AID 2282992); details: HepG2 Attagene ARE/NRF2 reporter, transcription factor activity; actives raise or lower the signal
Method in brief: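 Cis-factorial assay: transfected HepG2 reporter library, 24 h dosing, mRNA readout via RT-PCR/CE; DMSO-referenced bidirectional analysis.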

[15] = biological target: Bile acid receptor (Homo sapiens) (UniProt Q96RI1); assay: ATG_FXR_TRANS: Attagene TRANS-FACTORIAL HepG2 Assay for Farnesoid X Receptor (FXR) (AID 2282979; active means hit-call score of the fitted dose curve at least 0.9, where 1 is the maximum;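 further: hits raise reporter mRNA above DMSO so AC50 marks FXR activation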); details: HepG2 Attagene TRANS FXR-GAL4 reporter transcription
Method in brief: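 HepG2 cells were transiently transfected with GAL4-UAS reporters driven by chimeric NR-Gal4 proteins and dosed for 24 h. Reporter mRNA was quantified by RT-PCR, fluorescent labelling, HpaI digestion and capillary electrophoresis, with gain of signal scored versus DMSO.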

[16] = biological target: Oxysterols receptor LXR-alpha (Homo sapiens) (UniProt Q13133); assay: ATG_LXRa_TRANS: Attagene TRANS-FACTORIAL HepG2 Assay for human Liver X Receptor alpha (LXRa) (AID 2282980; active means hit-call score of the fitted dose curve at least 0.9, where 1 is the maximum); details: HepG2 Attagene TRANS reporter, LXRa transactivation
Method in brief: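 HepG2 cells transiently transfected with GAL4-UAS reporter units for chimeric NR-Gal4 proteins, exposed to chemicals for 24 h. Reporter mRNA quantified by RT-PCR and capillary electrophoresis; gain of signal fitted relative to DMSO.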

[17] = biological target: Oxysterols receptor LXR-beta (Homo sapiens) (UniProt P55055); assay: ATG_LXRb_TRANS: Attagene TRANS-FACTORIAL HepG2 Assay for human Liver X Receptor beta (LXRb) (AID 2282981; active means hit-call score of the fitted dose curve at least 0.9, where 1 is the maximum); details: HepG2 Attagene TRANS GAL4-LXRb reporter, mRNA
Method in brief: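 Gain-of-signal mRNA reporter endpoint, DMSO as negative control. Transiently transfected HepG2 cells carrying the NR-Gal4 chimera and GAL4-UAS reporter units were treated 24 h; transcripts quantified by RT-PCR and capillary electrophoresis fluorescence.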

Measured: AC50

Sequence of Nuclear respiratory factor 1 (Homo sapiens) (Q16656 whole entry, looked up): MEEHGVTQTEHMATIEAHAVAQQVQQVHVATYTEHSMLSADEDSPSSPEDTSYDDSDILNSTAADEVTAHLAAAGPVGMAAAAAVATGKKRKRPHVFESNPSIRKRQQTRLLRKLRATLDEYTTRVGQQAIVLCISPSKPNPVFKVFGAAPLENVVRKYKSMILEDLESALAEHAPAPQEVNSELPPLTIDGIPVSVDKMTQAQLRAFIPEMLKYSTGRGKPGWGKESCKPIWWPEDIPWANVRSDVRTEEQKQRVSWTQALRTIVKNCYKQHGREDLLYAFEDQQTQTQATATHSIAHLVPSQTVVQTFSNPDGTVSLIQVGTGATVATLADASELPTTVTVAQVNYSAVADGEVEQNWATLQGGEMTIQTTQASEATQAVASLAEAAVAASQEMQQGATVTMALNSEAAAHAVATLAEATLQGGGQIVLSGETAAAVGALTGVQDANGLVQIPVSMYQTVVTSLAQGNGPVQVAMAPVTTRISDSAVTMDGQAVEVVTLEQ
Sequence of Myc proto-oncogene protein (Homo sapiens) (P01106 whole entry, looked up): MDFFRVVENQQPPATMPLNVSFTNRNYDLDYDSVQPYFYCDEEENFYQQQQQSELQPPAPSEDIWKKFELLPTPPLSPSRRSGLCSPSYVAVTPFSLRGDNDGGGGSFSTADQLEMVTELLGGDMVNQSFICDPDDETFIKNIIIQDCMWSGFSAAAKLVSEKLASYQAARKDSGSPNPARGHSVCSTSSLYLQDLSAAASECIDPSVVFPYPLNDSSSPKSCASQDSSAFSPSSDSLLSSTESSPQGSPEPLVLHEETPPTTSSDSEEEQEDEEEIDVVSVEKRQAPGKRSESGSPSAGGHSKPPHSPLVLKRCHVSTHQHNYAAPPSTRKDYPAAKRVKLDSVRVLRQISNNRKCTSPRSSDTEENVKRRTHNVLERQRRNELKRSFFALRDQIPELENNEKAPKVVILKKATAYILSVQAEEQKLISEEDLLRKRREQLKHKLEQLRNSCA
Sequence of Nuclear receptor subfamily 4 group A member 2 (Homo sapiens) (P43354 whole entry, looked up): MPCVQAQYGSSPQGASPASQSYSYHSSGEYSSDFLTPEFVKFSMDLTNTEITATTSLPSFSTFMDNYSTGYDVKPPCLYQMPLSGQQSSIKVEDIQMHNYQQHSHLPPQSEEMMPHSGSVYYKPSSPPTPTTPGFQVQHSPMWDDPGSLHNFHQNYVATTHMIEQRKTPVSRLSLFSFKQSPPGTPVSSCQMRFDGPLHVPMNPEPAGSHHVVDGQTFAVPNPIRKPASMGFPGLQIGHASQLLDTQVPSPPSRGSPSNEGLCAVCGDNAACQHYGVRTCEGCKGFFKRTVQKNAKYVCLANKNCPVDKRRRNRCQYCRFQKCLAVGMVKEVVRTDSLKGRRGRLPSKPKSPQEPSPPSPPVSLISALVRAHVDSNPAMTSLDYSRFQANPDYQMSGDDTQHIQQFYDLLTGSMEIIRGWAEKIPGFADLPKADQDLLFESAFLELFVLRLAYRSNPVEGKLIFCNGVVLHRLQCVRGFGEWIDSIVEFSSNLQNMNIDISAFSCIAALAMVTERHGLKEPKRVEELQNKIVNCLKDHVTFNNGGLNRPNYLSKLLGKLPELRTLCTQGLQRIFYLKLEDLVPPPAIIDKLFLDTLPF
Sequence of Oxysterols receptor LXR-alpha (Homo sapiens) (Q13133 whole entry, looked up, the tested form may be a part): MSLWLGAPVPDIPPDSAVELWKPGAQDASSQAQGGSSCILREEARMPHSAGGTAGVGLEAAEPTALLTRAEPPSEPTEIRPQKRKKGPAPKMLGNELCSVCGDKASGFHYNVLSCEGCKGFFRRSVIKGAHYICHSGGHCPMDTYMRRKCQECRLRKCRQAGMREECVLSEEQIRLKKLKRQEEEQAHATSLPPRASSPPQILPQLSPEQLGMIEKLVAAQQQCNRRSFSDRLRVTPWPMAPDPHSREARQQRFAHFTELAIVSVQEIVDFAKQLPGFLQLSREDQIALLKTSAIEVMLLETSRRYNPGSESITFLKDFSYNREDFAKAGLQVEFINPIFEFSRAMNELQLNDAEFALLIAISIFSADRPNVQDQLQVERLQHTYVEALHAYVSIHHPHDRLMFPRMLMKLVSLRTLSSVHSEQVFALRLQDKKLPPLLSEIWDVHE
Sequence of Hepatocyte nuclear factor 4-alpha (Homo sapiens) (P41235 whole entry, looked up, the tested form may be a part): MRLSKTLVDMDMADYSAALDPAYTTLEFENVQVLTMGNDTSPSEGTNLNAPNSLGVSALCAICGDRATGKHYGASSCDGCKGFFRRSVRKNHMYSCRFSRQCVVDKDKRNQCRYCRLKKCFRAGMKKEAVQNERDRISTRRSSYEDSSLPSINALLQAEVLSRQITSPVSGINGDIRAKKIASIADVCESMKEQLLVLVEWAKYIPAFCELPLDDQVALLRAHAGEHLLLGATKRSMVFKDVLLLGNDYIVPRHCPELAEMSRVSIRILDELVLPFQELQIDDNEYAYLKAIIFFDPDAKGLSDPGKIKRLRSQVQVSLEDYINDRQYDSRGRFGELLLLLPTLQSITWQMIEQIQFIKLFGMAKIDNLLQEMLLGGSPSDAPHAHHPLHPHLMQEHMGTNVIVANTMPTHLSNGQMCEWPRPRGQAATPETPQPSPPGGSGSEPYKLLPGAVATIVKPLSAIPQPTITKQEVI
Sequence of Transcriptional activator Myb (Homo sapiens) (P10242 whole entry, looked up): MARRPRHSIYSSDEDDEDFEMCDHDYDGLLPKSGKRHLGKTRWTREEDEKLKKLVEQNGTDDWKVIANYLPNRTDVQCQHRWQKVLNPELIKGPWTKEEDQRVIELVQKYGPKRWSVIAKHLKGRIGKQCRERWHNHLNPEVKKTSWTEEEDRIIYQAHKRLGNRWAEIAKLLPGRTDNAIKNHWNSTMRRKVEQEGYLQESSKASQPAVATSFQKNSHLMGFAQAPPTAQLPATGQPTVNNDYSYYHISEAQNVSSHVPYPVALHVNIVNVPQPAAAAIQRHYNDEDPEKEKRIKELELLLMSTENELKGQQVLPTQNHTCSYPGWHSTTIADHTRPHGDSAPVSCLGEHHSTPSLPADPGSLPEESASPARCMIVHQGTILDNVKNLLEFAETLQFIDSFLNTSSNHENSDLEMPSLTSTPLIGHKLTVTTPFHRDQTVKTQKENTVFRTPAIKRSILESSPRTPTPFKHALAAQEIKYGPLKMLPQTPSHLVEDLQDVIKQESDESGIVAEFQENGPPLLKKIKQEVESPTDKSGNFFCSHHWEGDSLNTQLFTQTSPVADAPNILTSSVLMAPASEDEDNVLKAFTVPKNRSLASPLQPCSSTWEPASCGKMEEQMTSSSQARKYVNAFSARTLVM
Sequence of Bile acid receptor (Homo sapiens) (Q96RI1 whole entry, looked up, the tested form may be a part): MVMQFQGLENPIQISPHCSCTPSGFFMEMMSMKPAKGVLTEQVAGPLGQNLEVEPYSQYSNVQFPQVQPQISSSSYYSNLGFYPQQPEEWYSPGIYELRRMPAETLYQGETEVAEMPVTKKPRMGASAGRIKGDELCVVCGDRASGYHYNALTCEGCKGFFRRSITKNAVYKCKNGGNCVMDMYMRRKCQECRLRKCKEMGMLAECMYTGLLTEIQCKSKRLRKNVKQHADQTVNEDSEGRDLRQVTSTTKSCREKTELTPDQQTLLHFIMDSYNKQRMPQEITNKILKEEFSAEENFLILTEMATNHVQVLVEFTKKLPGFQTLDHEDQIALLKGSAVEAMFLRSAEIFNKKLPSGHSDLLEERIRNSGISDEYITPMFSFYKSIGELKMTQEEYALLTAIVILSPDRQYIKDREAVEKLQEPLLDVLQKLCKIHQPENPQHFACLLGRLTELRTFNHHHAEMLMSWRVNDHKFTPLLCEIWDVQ
Sequence of X-box-binding protein 1 (Homo sapiens) (P17861 whole entry, looked up): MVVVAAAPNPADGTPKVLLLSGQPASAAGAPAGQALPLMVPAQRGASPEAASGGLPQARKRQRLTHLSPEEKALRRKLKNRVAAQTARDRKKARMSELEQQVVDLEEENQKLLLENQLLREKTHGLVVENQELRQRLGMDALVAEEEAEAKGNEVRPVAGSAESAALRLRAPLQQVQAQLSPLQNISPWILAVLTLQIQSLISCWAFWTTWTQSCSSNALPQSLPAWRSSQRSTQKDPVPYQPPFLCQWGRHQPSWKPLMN
Sequence of Glucocorticoid receptor (Homo sapiens) (P04150 whole entry, looked up, the tested form may be a part): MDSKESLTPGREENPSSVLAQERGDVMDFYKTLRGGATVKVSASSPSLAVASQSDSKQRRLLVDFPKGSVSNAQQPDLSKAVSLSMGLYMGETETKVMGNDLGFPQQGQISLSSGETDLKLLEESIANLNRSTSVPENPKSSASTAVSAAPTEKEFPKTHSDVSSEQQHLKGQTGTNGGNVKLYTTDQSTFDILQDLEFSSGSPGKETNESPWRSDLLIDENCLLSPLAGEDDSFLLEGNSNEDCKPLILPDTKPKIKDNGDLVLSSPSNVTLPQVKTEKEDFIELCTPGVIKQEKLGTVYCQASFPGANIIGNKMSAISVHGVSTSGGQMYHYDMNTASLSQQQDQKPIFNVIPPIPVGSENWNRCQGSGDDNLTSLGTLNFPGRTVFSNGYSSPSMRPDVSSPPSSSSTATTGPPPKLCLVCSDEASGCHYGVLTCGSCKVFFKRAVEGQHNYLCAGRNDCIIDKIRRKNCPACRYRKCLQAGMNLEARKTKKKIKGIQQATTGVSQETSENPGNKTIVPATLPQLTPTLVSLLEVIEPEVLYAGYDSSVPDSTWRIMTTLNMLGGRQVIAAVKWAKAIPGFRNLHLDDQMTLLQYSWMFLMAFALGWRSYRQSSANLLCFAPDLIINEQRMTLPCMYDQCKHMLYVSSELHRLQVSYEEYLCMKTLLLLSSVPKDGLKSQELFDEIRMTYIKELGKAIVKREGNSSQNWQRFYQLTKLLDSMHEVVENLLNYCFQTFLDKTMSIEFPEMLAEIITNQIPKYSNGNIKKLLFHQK

Nc1c(Oc2ccccc2)cc(O)c2c1C(=O)c1ccccc1C2=O
active: [14] 2.25 µM
not listed: [15] | [16] | [17]
inactive: all other assays above

OC[P+](CO)(CO)CO
active: [14] 30.2 µM and 26.4 µM
not listed: [7] | [8] | [13] | [15] | [16] | [17]
inactive: all other assays above

CNC(=O)CSP(=O)(OC)OC
not listed: [3] | [16] | [17]
inactive: all other assays above

O=S(=O)(C(Cl)(Cl)Cl)C(Cl)(Cl)Cl
active: [1] 15.4 µM | [11] 17.9 µM | [12] 11.1 µM | [13] 15.6 µM | [14] 2.87 µM
inactive: [2] | [3] | [16] | [6] | [7] | [8] | [10]

O=C=Nc1ccc(Cl)cc1
active: [12] 149 µM
inactive: [1] | [2] | [3] | [16] | [7] | [8] | [10] | [14]

COc1ccc(N)cc1
not listed: [5] | [6] | [8] | [9] | [13] | [15] | [17]
inactive: all other assays above

Nc1nc(N)nc(Cl)n1
not listed: [4] | [6] | [8] | [13] | [14] | [15] | [16]
inactive: all other assays above

OC(c1ccc(Cl)cc1)(c1ccc(Cl)cc1)c1cccnc1
active: [14] 11.1 µM
not listed: [4] | [7] | [9] | [16] | [17]
inactive: all other assays above

CCCCN(CCCC)C(=S)[S-].CCCCN(CCCC)C(=S)[S-].[Ni+2]
not listed: [4] | [8] | [13] | [15] | [17]
inactive: all other assays above

Cc1cc(C)cc(C)c1
inactive: [1] | [2] | [3] | [6] | [10] | [11] | [12] | [13] | [14]

NC(=O)c1ccc(N)nc1
not listed: [3] | [6] | [7] | [8] | [9] | [16] | [17]
inactive: all other assays above

CCCCCCCCCCCCOS(=O)(=O)O
inactive: [1] | [2] | [3] | [4] | [9] | [10] | [11] | [12] | [14]

From PubChem BioAssay (EPA / NIEHS)
